# Shown are actives, neighbours in structure and some others; about 7.4% of the full set was active somewhere.
# NPC1 prom act – qHTS Assay for NPC1 Promoter Activators | AID 485313, 2010 | actives 2.4% (n = 320,000) | Potency, µM (series often up to 9.22 µM), for the others: top-dose activation, usual class: activators | Huh7 NPC1 promoter luciferase reporter, 24 h; further: % of control where 0% means no effect; nearly all actives have a fitted effect of over 60% in size
#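 Luminescence read-out of NPC1 promoter-driven luciferase in stably transfected Huh7 cells; compounds delivered in DMSO and left 24 h at 37C, 5% CO2, qHTS titration format.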
# ELG1 genotoxic – qHTS screen for small molecules that induce genotoxicity in human embryonic kidney (HEK293T) cells expressing luciferase-tagged ELG1; HEK293T ELG1-luciferase reporter, luminescence, 16 h; Potency, µM (titrated, usually from 46 µM), for the others: at the top dose activity change, positive = activation, usual class: activators; actives 1.3% (n = 330,000); further: % of control where 0% means no effect; nearly all actives have a fitted effect of over 60% in size
#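 Luminescence read-out: rising ELG1-luciferase signal, reflecting elevated ELG1 protein under genetic stress, flags genotoxic compounds. Cells were treated for 16 hr at 37 °C before ONE-Glo detection.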
# SMN2 splice up – qHTS Assay for Enhancers of SMN2 Splice Variant Expression; HEK293 SMN2-luciferase splicing reporter, luminescence, 30-36 h; Potency, µM (series often up to 46.1 µM), without a hit: at the highest dose activity change, positive = activation, hits mostly activators; actives 2.8% (n = 210,000); further: % of control where 0% means no effect; nearly all actives have a fitted effect of over 55% in size
#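 HEK293 cells carry an SMN2 […]–luciferase reporter in which exon 7 inclusion puts luciferase in frame. Cells were plated 10-12 h before compound addition, then incubated 30-36 h at 37C. ONE-Glo luminescence was read; sodium butyrate at 4.5 mM final served as control.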
# Rab9 promoter act – qHTS Assay for Rab9 Promoter Activators; Huh7 Rab9 promoter-luciferase reporter, luminescence, 24 h; Potency, µM (top dose mostly 9.22 µM), without a hit: top-dose activation, negative = inhibition, usual class: activators; actives 2.8% (n = 320,000); AID 485297, 2010; further: % of control where 0% means no effect; nearly all actives have a fitted effect of over 60% in size
#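 Stable Rab9-luc Huh7, 1500 cells/well, 2 h settle; cmpd in DMSO, 24 h, 37 °C/5% CO2; luciferase reagent 10 min RT; luminescence.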
# FLuc counter – qHTS profiling assay for firefly luciferase inhibitor/activator using purifed enzyme and Km concentrations of substrates (counterscreen for miR-21 project) | Potency, µM (doses to about 57.5 µM), for inactives: at the top dose activity change, negative = inhibition, hits mostly inhibitors | purified FLuc, Km substrates, luminescence inhibition | AID 588342, 2011 | Luciferin 4-monooxygenase (Photinus pyralis), P08659 | actives 6.9% (n = 360,000);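 further: plate controls were vehicle for no effect and reference inhibitor for full effect; nearly all actives have a fitted effect of over 55% in size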
# Target sequence (P08659 whole entry, looked up): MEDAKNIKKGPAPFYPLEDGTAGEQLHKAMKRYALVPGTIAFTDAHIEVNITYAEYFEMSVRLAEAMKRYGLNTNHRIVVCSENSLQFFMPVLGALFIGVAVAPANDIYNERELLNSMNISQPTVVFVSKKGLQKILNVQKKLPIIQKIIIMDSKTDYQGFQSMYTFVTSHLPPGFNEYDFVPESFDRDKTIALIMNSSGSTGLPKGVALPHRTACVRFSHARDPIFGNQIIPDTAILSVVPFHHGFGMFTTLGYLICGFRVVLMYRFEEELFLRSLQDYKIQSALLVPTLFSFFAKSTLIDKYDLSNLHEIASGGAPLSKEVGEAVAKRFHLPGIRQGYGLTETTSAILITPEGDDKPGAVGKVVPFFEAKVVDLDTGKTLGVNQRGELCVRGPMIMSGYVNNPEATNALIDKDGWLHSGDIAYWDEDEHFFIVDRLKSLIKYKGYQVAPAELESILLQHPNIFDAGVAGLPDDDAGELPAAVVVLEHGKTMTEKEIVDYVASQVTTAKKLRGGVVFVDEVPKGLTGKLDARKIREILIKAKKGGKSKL
#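 Purified P. pyralis luciferase (10nM final) with 10uM D-luciferin and 10uM ATP (Km levels) in 50mM Tris acetate pH 7.5, 10mM Mg acetate, 0.01% Tween-20, 0.05% BSA; qHTS 6-point titration, ~60 µM downward; luminescence read.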
# The depositor's hits bear a star; ? = inconclusive; nt = no result given; [ ] = dose if it differs, or a comment. The call rests on the fitted dose curve; in most records, active means well fitted curve in the direction sought with a large enough effect; inconclusive means small, poorly fitted or top-dose-only effect, or another doubt; inactive means no such curve, though single readings can be large; an effect the other way counts as inactive or inconclusive. Potency means the concentration at half of the fitted maximal effect.
SMILES,NPC1 prom act,ELG1 genotoxic,SMN2 splice up,Rab9 promoter act,FLuc counter
Cc1[nH]n(-c2ccccc2)c(=O)c1/C=C1\C=NN=C1c1ccccc1,-0.6%,12.1%,nt,0.4%,12µM*
COc1cccc(C(=O)Nc2ccc(N3CCN(S(C)(=O)=O)CC3)cc2)c1,28.6%,15.0%,15.7%,25.1%,-18.4%
COc1cc2c(cc1OC)C(COc1cccc(C(F)(F)F)c1)N(C(=O)c1ccc(S(=O)(=O)N3CCCC3)cc1)CC2 (configuration not stated),nt,nt,nt,nt,0.3%
COc1ccc2c(c1)CC/C2=N\NC(=O)c1ccccc1,?,?,15.8µM*,?,12µM*
COc1ccc(-c2cc(C(=O)NCC3CCCO3)c3cc(C(C)C)ccc3n2)cc1 (configuration not stated),-2.0%,-1.2%[9.26 µM],nt,-0.7%,?
COc1ccc(C)cc1NC(=O)CCc1c(C)nn(-c2ccc(N3CCCCC3)nn2)c1C,?,4.4%,nt,?,12µM*
O=C(CCSc1nc2ccccc2o1)Nc1ccccc1,1.5%,-0.9%,nt,0.3%,-4.2%
Cc1cccc(Nc2nc(N)nc(CSC(=S)N3CCOCC3)n2)c1,?,16.6%,nt,?,-3.9%
Cc1ccc(-c2nnc(COC(=O)c3ccco3)o2)cc1,-5.5%,13.2%,nt,-2.0%,13.5µM*
CC(C)c1nnc(NC(=O)CC(=O)Nc2ccccc2C(=O)O)s1,2.51µM*,?,-17.1%,3.55µM*,4.78µM*
Cc1cccc(NC(=O)Cn2c(=O)n(Cc3ccccc3)c(=O)c3oc4ccccc4c32)c1C,nt,nt,nt,nt,1.9%
NC(=S)N/N=C/c1c[nH]c2ccc(OCc3ccccc3)cc12,-2.1%,-6.6%,nt,0.4%,21.3µM*
Cc1ccc(C(C(=O)NC2CCCCC2)N(Cc2cccnc2)C(=O)C2COc3ccccc3O2)o1 (configuration not stated),?,-5.8%,17.5%,1.26µM*,9.0%
c1ccc(-n2ncc3c(N4CCC5(CC4)OCCO5)ncnc32)cc1,2.51µM*,4.11µM*,12.6µM*,?,13.5µM*
Cc1nn(-c2ccccc2)c(Cl)c1/C=C/C(=O)c1ccccc1,-1.1%,18.4µM*,-18.1%,-0.3%,3.79µM*
Cc1cccc(NC(=O)CCCC(=O)OC(C)C(=O)c2ccccc2)c1 (configuration not stated),-2.9%,-2.1%,nt,-1.8%,-2.9%
O=C(CN1C(=O)c2ccccc2S1(=O)=O)c1ccccc1,?,-0.1%,0.5%,?,0.601µM*
CC1CCCN(C(=O)COC(=O)c2cc(Br)ccc2O)C1 (configuration not stated),nt,2.9%,nt,nt,nt
Cn1/c(=N/NC(=O)c2ccccc2F)sc2ccccc21,?,?,?,2.82µM*,15.1µM*
COc1ccc(/C=C/c2ccncc2)cc1OC,0.1%,23.1µM*,10µM*,3.6%,?
Cc1cccc(-n2c3nc(=O)n(C)c(=O)c-3cc3c(C)nn(-c4ccccc4)c32)c1C,nt,nt,-8.1%,nt,3.1%
CCC(=O)Nc1c(C(=O)Nc2ccc3c(c2)OCCO3)oc2ccccc12,?,9.8%,15.8µM*,2.82µM*,?
COC(=O)c1ccc(-c2noc(CN(C)CC3CCCCO3)n2)cc1 (configuration not stated),7.4%,5.4%,10µM*,29.1%,-3.7%
Cc1cc(-c2nnc(-c3cc4ccccc4oc3=O)o2)c(C)n1-c1ccccc1,24.0%,?,-6.4%,20.8%,6.75µM*
Cc1ccccc1C=O,-0.6%,2.5%,0.2%,-0.8%,-0.3%
SMILES,NPC1 prom act,ELG1 genotoxic,SMN2 splice up,Rab9 promoter act,FLuc counter
Cc1ccc(-c2ccc(SCC(=O)Nc3nonc3C)nn2)cc1,?,?,6.0%,?,12µM*
Cc1c(C(=O)N(C)c2cccc(C(F)(F)F)c2)sc2nc3n(c(=O)c12)CCCCC3,nt,nt,nt,nt,13.5µM*
COc1cc2[nH]c(C(=O)N3CCC(Cc4ccccc4)CC3)cc2c(OC)c1OC,0.3%,-4.0%,nt,-7.4%,23.9µM*
O=C(CCC(=O)c1cccs1)OCC(=O)c1ccccc1,nt,-1.5%,nt,nt,nt
c1ccc(N2CCCCC2)c(Nc2nc3ccccc3n3cnnc23)c1,2.3%,2.7%,nt,-4.9%,1.7%
Brc1cccc(CN2CCN(c3ncccn3)CC2)c1,-5.5%,-2.4%,nt,1.6%,5.7%
Cc1[nH]c(=O)[nH]c(=O)c1C1N2CC3(C(C)C)CN1CC(C(C)C)(C2)C3=O (configuration not stated),nt,nt,-5.6%,nt,1.9%
COc1ccc(Br)cc1CN(C)CC(=O)Nc1cccc(S(=O)(=O)N2CCCC2)c1,nt,-11.5%,nt,nt,nt
Cc1ccc(C(=O)OCC(=O)N2CC(C)CC(C)C2)cc1S(=O)(=O)N1CCOCC1 (configuration not stated),3.7%,1.1%,nt,0.4%,-1.3%
Cc1cnc2c(c1)C(=O)c1ccccc1-2,-2.8%,3.7%,nt,-1.1%,-19.1%
Cc1ccc(CNC(=O)c2cc3c(=O)n(Cc4ccco4)ccc3nc2C)cc1,nt,nt,nt,nt,-7.5%
O=c1oc2ccccc2cc1-c1nc2c(s1)CCCC2,?,?,1µM*,0.398µM*,0.151µM*
Cc1occc1C(=O)Nc1cccc2ccccc12,2µM*,5.8µM*,3.16µM*,1.58µM*,2.69µM*
COc1ccc2oc(=O)c(-c3csc(Nc4ccc(O)cc4)n3)cc2c1,0.1%,-0.9%,?,14.0%,3.01µM*
O=C(COC(=O)c1ccccc1Cl)Nc1cccnc1Cl,-0.1%,1.7%,nt,-0.3%,?
S=C(NCc1ccc2c(c1)OCO2)Nc1ccc(-c2nc3ccccc3[nH]2)cc1,-0.5%,0.8%,-0.4%,21.4%,?
COC(=O)c1ccccc1NC(=O)Cn1nc(C(F)(F)F)c2c1CCCC2,nt,nt,4.5%,nt,-13.6%
CC(=O)Nc1nc(-c2ccc3c(c2)CCO3)cs1,?,17.0%,?,?,12µM*
Cc1cc2oc(C(=O)Nc3ccc(S(=O)(=O)N4CCCCCC4)cc3)cc(=O)c2cc1C,nt,nt,-0.1%,nt,-1.5%
O=C(ON=C1CCN(S(=O)(=O)c2ccccc2)CC1)c1ccc(F)cc1,-3.9%,-0.3%,-5.9%,2.8%,-15.3%
O=C(N/N=C/c1cccc([N+](=O)[O-])c1)C1COc2ccccc2O1 (configuration not stated),-0.2%,0.9%,nt,1.1%,-1.1%
Cc1ccccc1NC(=O)c1ccccn1,21.3%,10.5%,nt,20.0%,?
O=C(COCc1cc(-c2ccco2)on1)Nc1ccc(OC(F)(F)F)cc1,nt,nt,nt,nt,-5.7%
Cc1ccc(C)c(N2CCN(C(=O)C(C)n3nc(C)c4sc5ccccc5c4c3=O)CC2)c1 (configuration not stated),nt,nt,nt,nt,15.1µM*
O=C(c1cc(-c2ccco2)on1)N1CCOCC1,25.4%,?,20.3%,?,?
COc1ccc(/C=N/Nc2nnc(-c3ncc[nH]3)c3ccccc23)cc1,2.82µM*,15.5%,13.9%,?,0.338µM*
COc1cc(/C=N/NC(=O)c2cc(-c3ccccc3)nc3ccccc23)cc(OC)c1O,-5.1%,-2.5%,nt,1.8%,23.9µM*
